Screening results deposited in PubChem BioAssay by University of Kansas High Throughput Screening Laboratory.
Rows were chosen to be rich in hits. Some 3.6% of all compounds tested hit in one or more screens of this group.
Pf apPOL inh – Pf-apPOL DNA polymerase inhibition. inhibition, % at 10 µM. hit rate 0.25% among 210,000. Recombinant Pf-apPOL, molecular beacon fluorescence, 1.5 h
mHTT CaM bind – mHTT-calmodulin interaction abrogation; inhibition, % at 15 µM; P42858; hit rate 3.6% among 190,000; AlphaScreen His-mHTT/GST-CaM binding, luminescence;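 note: 0% = both proteins with DMSO and 100% = one protein alone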
An asterisk follows results filed as active; . = no result shown. Cut-off read from the data, not from the text of the source: active = inhibition above about 50%; inactive = the rest.

SMILES	Pf apPOL inh	mHTT CaM bind
Cc1ccc(N(Cc2ccc(C(=O)NCc3ccncc3)cc2)S(C)(=O)=O)cc1C	-3	8
Cc1cc(C)c(N2C(=O)NC(=O)/C(=C\c3ccc([N+](=O)[O-])o3)C2=O)c(C)c1	-12	60*
COc1ccc(/C=C2/C(=O)N(c3cccc(Cl)c3)N=C2C)cc1[N+](=O)[O-]	0	18
CCOC(=O)C(O)(c1ccc(N2C(=O)c3ccccc3C2=O)cc1)C(F)(F)F (stereo not drawn)	-1	.
CC(Oc1ccc(Cl)cc1Cl)C(=O)Nc1ccncc1 (stereo not drawn)	-4	-4
N#C/C(=C\c1cn(Cc2ccccc2Cl)c2ccccc12)c1nn(CCO)c(N)c1C#N	-1	39
CCOc1ccc(C=C2C(=O)c3ccccc3C2=O)cc1OC	-4	11
Cc1cc(-c2nnc(NC(=O)C(C)(C)Oc3ccc(Cl)cc3)o2)c(C)o1	-136	98*
CNc1ccc(C(=O)Nc2nc(C(C)(C)C)cs2)cc1[N+](=O)[O-]	-11	7
CCCC(=O)NC(c1ccccc1OC)c1ccc2cccnc2c1O (stereo not drawn)	7	99*
COCOCCn1cc(CN2CCS(=O)(=O)N(Cc3ccc(-c4ccc(C)cc4)cc3)C(C)C2=O)nn1 (stereo not drawn)	-19	-4
COc1ccc2nc(C(=O)NCc3cccc(Cl)c3)cn2n1	-4	3
Cc1ccc(C=CS(=O)(=O)N2CCC(C(=O)NCc3nc(C)no3)CC2)cc1	2	1
COc1ccc(C2CC(c3ccc(F)cc3)=NN2C(=O)CN2CCCCC2)cc1 (stereo not drawn)	-4	28
CCOc1ccccc1CNC(=O)c1cc(NC(C)=O)cc2nc(C)ccc12	5	40
Cc1ccc(-n2nc3c(c2NC(=O)c2ccc([N+](=O)[O-])cc2)CSC3)c(C)c1	-5	50*
Cn1nc(C(=O)NCc2ccccc2)c2c1CCN(C(=O)c1ccccc1)C2	1	36
Oc1ccc(Cl)cc1C1=NC2(CCNCC2)NC(c2ccccc2O)C1 (stereo not drawn)	-4	100*
CCOCCCNC(=O)C1(C)CCC(=O)N1Cc1cccc(Br)c1 (stereo not drawn)	-4	4
COc1ccc(-c2[nH]ncc2-c2ccc(Cl)cc2)c(O)c1	-4	69*
Cc1ccc(-c2nc(C=Nc3ccccc3I)c(O)o2)cc1	-4	6
O=C(Oc1ccc(C2CCCCC2)cc1)c1ccccc1I	-6	.
CC1CCCN(c2nc(-c3ccc([N+](=O)[O-])cc3)nc3ccccc23)C1 (stereo not drawn)	0	60*
CC(=O)Nc1nc(C)c(-c2csc(Nc3ccc([N+](=O)[O-])cc3)n2)s1	-16	32
c1csc(C2=NN3C(C2)c2ccccc2OC32CCCC2)c1 (stereo not drawn)	-1	56*
SMILES	Pf apPOL inh	mHTT CaM bind
COc1ccc(SC[C@H](Cc2ccccc2)N2CCN(CC(C)C)CCC2=O)cc1	-5	-30
c1cnc(NC2CCCC2)nc1	-2	-4
Nc1ccc(-c2nnc(Nc3ccccc3C(F)(F)F)s2)cc1	3	.
O=C(Nc1ccccc1)c1cccc2c3c([nH]c12)CCCC3	-1	76*
O=S(=O)(NCC1(CO)CC1)c1ccc(OC(F)(F)F)cc1	-2	-11
CNC(=O)CN1c2ccccc2C(C)(C)C12C=Cc1cc([N+](=O)[O-])ccc1O2 (stereo not drawn)	-4	96*
O=C(c1cccc(F)c1)N1CCCC(c2ccnc(Nc3ccccc3)n2)C1 (stereo not drawn)	0	18
Oc1ccccc1CNCCC12CC3CC(CC(C3)C1)C2	-5	4
O=C1N(c2ccccc2)C(c2ccccc2)N2CCCN12 (stereo not drawn)	1	0
CCc1ccc(CNC(=O)C(=O)Nc2ccccc2F)cc1	70*	-4
N#C/C(=C\c1c(F)cccc1Cl)c1nn(CCO)c(N)c1C#N	9	-1
Cc1nc(C(=O)Nc2ccccc2)c(C)n1C1CCN(S(C)(=O)=O)CC1	-1	2
COC(=O)Oc1cc2oc(=O)sc2cc1Cl	0	22
CC(=O)NC(c1ccccc1C)c1ccc2cccnc2c1O (stereo not drawn)	14	100*
COc1ccc(OC)c(S(=O)(=O)N2CCCC(C)(C(=O)NCc3ccccc3)C2)c1 (stereo not drawn)	-3	15
COc1ccc(C=C2Oc3c(ccc4c3CN(Cc3cccnc3)CO4)C2=O)c(OC)c1	-5	18
O=C(O)c1ccc(Nc2ccc(OC(F)(F)F)cc2)c([N+](=O)[O-])c1	0	29
Cc1cccc(C2c3cccn3CCN2C(=O)CC(=O)NC(C)C)c1 (stereo not drawn)	1	40
COc1ccc(C(=O)N2CCc3cc(OC)c(OC)cc3C2)cc1OC	-5	-3
CN(C)c1ccc2c(c1)OC(N)=C(C#N)C2c1ccc(F)c(Br)c1 (stereo not drawn)	-4	83*
CC(=O)Nc1ccc(S[C@@H](CCN2CC[C@H](C(C)(C)C)CCC2=O)c2ccccc2)cc1	-1	61*
Cc1c(-c2ccc(/C=C3\SC(=N)NC3=O)o2)ccc([N+](=O)[O-])c1C	2	41
Nc1ccccc1Nc1c([N+](=O)[O-])c(=O)oc2ccccc12	0	71*
CCn1c(N2CCC(C(=O)NCc3ccc4c(c3)OCO4)CC2)cc(=O)n(C)c1=O	-3	42
COCC(=O)N1CCCc2ccc(NC(=O)C3(c4ccc(F)cc4)CC3)cc21	-9	-17
SMILES	Pf apPOL inh	mHTT CaM bind
O=C(CCSc1ccccc1)NCCOc1ccc(-c2ccccn2)nn1	3	100*
COc1ccccc1/C=C1\SC(=O)N(CNc2cccc(C)c2)C1=O	-1	58*
COc1cccc(/C=C2\SC(=N)N(c3ccc4c(c3)OCO4)C2=O)c1OC	4	3
O=C(c1ccc2ncccc2c1)N1CCc2nc3cc(-c4ccccc4)[nH]n3c(=O)c2C1	96*	99*
O=C(NCC1CC(=O)N(Cc2ccc(F)cc2)C1)c1cccs1 (stereo not drawn)	-7	-9
COc1cccc(C2C=C(c3cccc(Br)c3)Nc3nnnn32)c1OC (stereo not drawn)	-5	65*
CCn1cc([N+](=O)[O-])c(C(=O)Nc2ccc(S(=O)(=O)Nc3ncccn3)cc2)n1	2	3
O=C(NCCN1CCCCC1)C1COC2(CCCCC2)N1C(=O)c1cccc(F)c1 (stereo not drawn)	-3	3
COc1cc(CNC(=O)c2cc(-c3ccc(F)cc3)c[nH]2)cc(OC)c1OC	-9	22
Cc1cccc(NC(=O)c2sc3nc(-c4ccccc4)cn3c2C)n1	-1	50*
C=CCc1ccccc1OCC(O)CN1CCN(C)CC1 (stereo not drawn)	-1	-4
COc1ccc(CNc2ccc([N+](=O)[O-])cc2C)c(OC)c1C	-6	1
Cc1n[nH]c(C)c1Sc1ccccc1N=Cc1ccc(C(=O)O)cc1	-3	2
CCOC(=O)ON1C(=O)c2ccccc2N2COc3ccccc3C12 (stereo not drawn)	.	100*
CCCC(=O)N1CCc2cn(CC)c3cccc(c23)C1	-2	14
COc1ccc(CNC(=O)C(=O)Nc2cccc(F)c2)cc1	-9	1
Cc1ccc(S(=O)(=O)NCCC2CCN(C(=O)c3ccccc3)CC2)cc1	3	46
O=C(NNC(=O)c1ccc(Cl)cc1)C(=O)NNC(=O)c1ccc(Cl)cc1	90*	.
